PubChem BioAssay (NCI)
About 79,000 compounds went through this panel and 15% of them were active in at least one assay; those are over-represented in the sample as a whole. A number with no mark means an inactive call. Calls of active or inactive are those of the source. Cut-off read from the data, not from the text of the source: active = growth inhibition above about 70%; inactive = the rest.

Tests used:
[1] = NCI Yeast Anticancer Drug Screen. Data for the rad50 strain (AID 155);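 note: 0% = growth of vehicle-only cultures of the same strain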; settings: S. cerevisiae rad50 strain growth inhibition, active compounds read high
How it was run: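 Relative growth inhibition (compound vs vehicle) was measured in yeast with a defined repair-gene alteration.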

[2] = NCI Yeast Anticancer Drug Screen. Data for the mec2-1 strain (AID 157); settings: S. cerevisiae mec2-1 strain, active compounds read high
How it was run: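 Strain: mec2-1 (DNA repair/cell cycle alteration). Compound exposure, then growth measured; inhibition expressed relative to vehicle.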

[3] = NCI Yeast Anticancer Drug Screen. Data for the sgs1 mgt1 strain (AID 161);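 note: 0% = growth of cultures given vehicle only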; settings: S. cerevisiae sgs1 mgt1 strain, active compounds read high
How it was run: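 Genetically altered yeast, compound exposure, growth inhibition relative to vehicle.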

[4] = NCI Yeast Anticancer Drug Screen. Data for the cln2 rad14 strain (AID 165);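 note: 0% = growth equal to vehicle treated cultures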; settings: S. cerevisiae cln2 rad14 strain, active compounds read high
How it was run: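 Compounds are applied to the cln2 rad14 yeast strain, and growth is then compared with that of vehicle-treated cultures to give inhibition.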

[5] = NCI Yeast Anticancer Drug Screen. Data for the bub3 strain (AID 167); settings: S. cerevisiae bub3 mutant strain, active compounds read high
How it was run: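 Screening used yeast with an engineered genetic alteration affecting cell cycle control. Compound-exposed cultures were compared with vehicle cultures, and reduced growth was taken as inhibition.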

[6] = NCI Yeast Anticancer Drug Screen. Data for the mlh1 rad18 strain (AID 175); settings: S. cerevisiae mlh1 rad18 strain growth inhibition, active compounds read high
How it was run: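 Read-out is yeast growth inhibition, calculated against vehicle-only controls. The compound was applied to a strain engineered with DNA damage repair alterations.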

[7] = at 5.0 µM (retest, dose inferred, filed as 0.5)
[8] = at 50.0 µM (retest, dose inferred, filed as 5.0)

## Nc1nnc(-c2cc([N+](=O)[O-])cc([N+](=O)[O-])c2)o1
[1]; [7]
  growth inhibition: -16%
[1]; [8]
  growth inhibition: -2%
[1]; at 50.0 µM
  growth inhibition: 22.8%
[2]; [7]
  growth inhibition: -4%
[2]; [8]
  growth inhibition: -5%
[2]; at 50.0 µM
  growth inhibition: 14.6%
[3]; [7]
  growth inhibition: -1%
[3]; [8]
  growth inhibition: 14%
[3]; at 50.0 µM
  growth inhibition: 15.1%
[4]; [7]
  growth inhibition: 6%
[4]; [8]
  growth inhibition: 20%
[4]; at 50.0 µM
  growth inhibition: -20.2%
[5]; [7]
  growth inhibition: 3%
[5]; [8]
  growth inhibition: 7%
[5]; at 50.0 µM
  growth inhibition: -19.2%
[6]; [7]
  growth inhibition: -21%
[6]; [8]
  growth inhibition: 3%
[6]; at 50.0 µM
  growth inhibition: 31.9%

## CC(C)/C=N/N(CCOC(=O)Nc1ccccc1)C(=O)Nc1ccccc1
[1]; [7]
  growth inhibition: 8%
[1]; [8]
  growth inhibition: -6%
[1]; at 50.0 µM
  growth inhibition: -3.85%
[2]; [7]
  growth inhibition: -6%
[2]; [8]
  growth inhibition: -12%
[2]; at 50.0 µM
  growth inhibition: 14.3%
[3]; [7]
  growth inhibition: -1%
[3]; [8]
  growth inhibition: -6%
[3]; at 50.0 µM
  growth inhibition: -12.7%
[4]; [7]
  growth inhibition: -5%
[4]; [8]
  growth inhibition: -1%
[4]; at 50.0 µM
  growth inhibition: 82.2% (active)
[5]; [7]
  growth inhibition: -7%
[5]; [8]
  growth inhibition: -9%
[5]; at 50.0 µM
  growth inhibition: 16.1%
[6]; [7]
  growth inhibition: -3%
[6]; [8]
  growth inhibition: -5%
[6]; at 50.0 µM
  growth inhibition: 6.9%

## CC(C)c1ccc(C(=O)OC2CCCCC2)cc1
[1]; [7]
  growth inhibition: 7%
[1]; [8]
  growth inhibition: 97% (active)
[1]; at 50.0 µM
  growth inhibition: 73.3% (active)
[2]; [7]
  growth inhibition: 8%
[2]; [8]
  growth inhibition: 100% (active)
[2]; at 50.0 µM
  growth inhibition: 9.4%
[3]; [7]
  growth inhibition: 7%
[3]; [8]
  growth inhibition: 96% (active)
[3]; at 50.0 µM
  growth inhibition: 46%
[4]; [7]
  growth inhibition: 4%
[4]; [8]
  growth inhibition: 98% (active)
[4]; at 50.0 µM
  growth inhibition: 58.1%
[5]; [7]
  growth inhibition: 1%
[5]; [8]
  growth inhibition: 100% (active)
[5]; at 50.0 µM
  growth inhibition: 88.7% (active)
[6]; [7]
  growth inhibition: 2%
[6]; [8]
  growth inhibition: 96% (active)
[6]; at 50.0 µM
  growth inhibition: 62.2%

## CNC(=O)OC(C)CN1c2ccccc2Sc2ccc(Cl)cc21 (stereo not given)
[1]; [7]
  growth inhibition: 12%
[1]; [8]
  growth inhibition: 97% (active)
[1]; at 50.0 µM
  growth inhibition: 89.1% (active)
[2]; [7]
  growth inhibition: -11%
[2]; [8]
  growth inhibition: 99% (active)
[2]; at 50.0 µM
  growth inhibition: 84.5% (active)
[3]; [7]
  growth inhibition: 2%
[3]; [8]
  growth inhibition: 45%
[3]; at 50.0 µM
  growth inhibition: 90.9% (active)
[4]; [7]
  growth inhibition: 19%
[4]; [8]
  growth inhibition: 98% (active)
[4]; at 50.0 µM
  growth inhibition: 86.5% (active)
[5]; [7]
  growth inhibition: 26%
[5]; [8]
  growth inhibition: 98% (active)
[5]; at 50.0 µM
  growth inhibition: 88.3% (active)
[6]; [7]
  growth inhibition: 19%
[6]; [8]
  growth inhibition: 98% (active)
[6]; at 50.0 µM
  growth inhibition: 88.2% (active)

## CN(C)C(=O)c1ccc(SC(=S)NCc2ccccc2)cc1
[1]; [7]
  growth inhibition: 11%
[1]; [8]
  growth inhibition: 99% (active)
[1]; at 50.0 µM
  growth inhibition: 98.5% (active)
[2]; [7]
  growth inhibition: 0%
[2]; [8]
  growth inhibition: 100% (active)
[2]; at 50.0 µM
  growth inhibition: 97% (active)
[3]; [7]
  growth inhibition: 3%
[3]; [8]
  growth inhibition: 98% (active)
[3]; at 50.0 µM
  growth inhibition: 97.8% (active)
[4]; [7]
  growth inhibition: 7%
[4]; [8]
  growth inhibition: 99% (active)
[4]; at 50.0 µM
  growth inhibition: 96.2% (active)
[5]; [7]
  growth inhibition: -11%
[5]; [8]
  growth inhibition: 99% (active)
[5]; at 50.0 µM
  growth inhibition: 81% (active)
[6]; [7]
  growth inhibition: 24%
[6]; [8]
  growth inhibition: 42%
[6]; at 50.0 µM
  growth inhibition: 98.8% (active)

## CCCCCCCCCCCCCC(=O)N1CCOCC1
[1]; [7]
  growth inhibition: 0%
[1]; [8]
  growth inhibition: 99% (active)
[1]; at 50.0 µM
  growth inhibition: 97.8% (active)
[2]; [7]
  growth inhibition: -3%
[2]; [8]
  growth inhibition: 100% (active)
[2]; at 50.0 µM
  growth inhibition: 99.7% (active)
[3]; [7]
  growth inhibition: -3%
[3]; [8]
  growth inhibition: 99% (active)
[3]; at 50.0 µM
  growth inhibition: 98% (active)
[4]; [7]
  growth inhibition: -1%
[4]; [8]
  growth inhibition: 99% (active)
[4]; at 50.0 µM
  growth inhibition: 96.5% (active)
[5]; [7]
  growth inhibition: 4%
[5]; [8]
  growth inhibition: 99% (active)
[5]; at 50.0 µM
  growth inhibition: 99.6% (active)
[6]; [7]
  growth inhibition: 7%
[6]; [8]
  growth inhibition: 99% (active)
[6]; at 50.0 µM
  growth inhibition: 99.3% (active)

## CSc1ccc2c(c1)S[S@@](=O)N2
[1]; [7]
  growth inhibition: -5%
[1]; [8]
  growth inhibition: 55%
[1]; at 50.0 µM
  growth inhibition: 35.9%
[2]; [7]
  growth inhibition: -11%
[2]; [8]
  growth inhibition: 61%
[2]; at 50.0 µM
  growth inhibition: 1.45%
[3]; [7]
  growth inhibition: 9%
[3]; [8]
  growth inhibition: 34%
[3]; at 50.0 µM
  growth inhibition: 56.6%
[4]; [7]
  growth inhibition: -16%
[4]; [8]
  growth inhibition: 33%
[4]; at 50.0 µM
  growth inhibition: 18.3%
[5]; [7]
  growth inhibition: 5%
[5]; [8]
  growth inhibition: 96% (active)
[5]; at 50.0 µM
  growth inhibition: 51.4%
[6]; [7]
  growth inhibition: -3%
[6]; [8]
  growth inhibition: 38%
[6]; at 50.0 µM
  growth inhibition: 62.5%

## CN(C)CCC(=O)/C=C/c1ccccc1
[1]; [7]
  growth inhibition: -2%
[1]; [8]
  growth inhibition: 3%
[1]; at 50.0 µM
  growth inhibition: 53%
[2]; [7]
  growth inhibition: -1%
[2]; [8]
  growth inhibition: 5%
[2]; at 50.0 µM
  growth inhibition: 38%
[3]; [7]
  growth inhibition: -3%
[3]; [8]
  growth inhibition: 1%
[3]; at 50.0 µM
  growth inhibition: 75.9% (active)
[4]; [7]
  growth inhibition: -2%
[4]; [8]
  growth inhibition: 1%
[4]; at 50.0 µM
  growth inhibition: 38.1%
[5]; [7]
  growth inhibition: -3%
[5]; [8]
  growth inhibition: 11%
[5]; at 50.0 µM
  growth inhibition: 61%
[6]; [7]
  growth inhibition: -3%
[6]; [8]
  growth inhibition: 4%
[6]; at 50.0 µM
  growth inhibition: 63.1%

## CC1CCN(CCC(=O)c2cccc(O)c2)CC1
[1]; [7]
  growth inhibition: 4%
[1]; [8]
  growth inhibition: 57%
[1]; at 50.0 µM
  growth inhibition: 48.5%
[2]; [7]
  growth inhibition: -5%
[2]; [8]
  growth inhibition: 44%
[2]; at 50.0 µM
  growth inhibition: 36.3%
[3]; [7]
  growth inhibition: 2%
[3]; [8]
  growth inhibition: 48%
[3]; at 50.0 µM
  growth inhibition: 29.8%
[4]; [7]
  growth inhibition: -2%
[4]; [8]
  growth inhibition: 26%
[4]; at 50.0 µM
  growth inhibition: 21.1%
[5]; [7]
  growth inhibition: -16%
[5]; [8]
  growth inhibition: 39%
[5]; at 50.0 µM
  growth inhibition: 15.5%
[6]; [7]
  growth inhibition: 10%
[6]; [8]
  growth inhibition: 77% (active)
[6]; at 50.0 µM
  growth inhibition: 65.8%

## O=C(Oc1cccc2cccnc12)c1ccccc1
[1]; [7]
  growth inhibition: 4%
[1]; [8]
  growth inhibition: 97% (active)
[1]; at 50.0 µM
  growth inhibition: 96.4% (active)
[2]; [7]
  growth inhibition: -22%
[2]; [8]
  growth inhibition: 98% (active)
[2]; at 50.0 µM
  growth inhibition: 97% (active)
[3]; [7]
  growth inhibition: -4%
[3]; [8]
  growth inhibition: 97% (active)
[3]; at 50.0 µM
  growth inhibition: 93.6% (active)
[4]; [7]
  growth inhibition: 2%
[4]; [8]
  growth inhibition: 85% (active)
[4]; at 50.0 µM
  growth inhibition: 91.2% (active)
[5]; [7]
  growth inhibition: 28%
[5]; [8]
  growth inhibition: 99% (active)
[5]; at 50.0 µM
  growth inhibition: 98% (active)
[6]; [7]
  growth inhibition: 7%
[6]; [8]
  growth inhibition: 98% (active)
[6]; at 50.0 µM
  growth inhibition: 95.2% (active)
